# In PubChem BioAssay AID652039 (The Scripps Research Institute Molecular Screening Center, 2013):
# Among all 370,000 compounds or so, about 3,300 (0.89%) were called active. This is one part of a sample in which actives are shown more often than they occur. A number with no mark means an inactive call.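 How the source made its calls: active means activation above the mean of all tested compounds plus 3 SD, computed per campaign excluding outliers beyond control limits (cut at about 13% in these data); inactive means the rest.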
# Target: Kallikrein-7 (Homo sapiens) (UniProt P49862)
# Assay: activation of human kallikrein-7 proenzyme – biochemical, fluorescence intensity, primary screen (AID 652039)
# Settings: purified proKLK7, EDANS-DABCYL substrate fluorescence; at 7 µM; stronger effect = higher value; 100% is mature enzyme control, 0% vehicle
# Kallikrein-7 (Homo sapiens), sequence (P49862 whole entry, looked up): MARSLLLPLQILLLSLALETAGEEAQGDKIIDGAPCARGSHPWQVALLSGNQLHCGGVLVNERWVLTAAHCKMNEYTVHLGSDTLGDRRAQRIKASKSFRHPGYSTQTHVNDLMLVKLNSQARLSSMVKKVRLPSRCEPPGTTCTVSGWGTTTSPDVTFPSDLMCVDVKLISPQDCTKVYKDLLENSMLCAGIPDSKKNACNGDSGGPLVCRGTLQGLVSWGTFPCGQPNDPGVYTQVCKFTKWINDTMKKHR
row,Compound,activation
1,COc1ccc(C(=O)/C=C/c2ccc(-c3ccccc3)cc2)cc1CSCC(=O)O,-2.22%
2,O=C(Nc1nncs1)c1ccccc1NS(=O)(=O)c1cccs1,16.3% (active)
3,COc1cc(Cl)c(C)cc1NC(=O)COC(=O)c1cc(SC)ccc1Cl,-0.31%
4,CC1(C)CN(c2ccc(-c3ccnc4ncnn34)cc2)C1=O,29.6% (active)
5,COc1cccc(-c2nnc(N(C)C(=O)c3ccno3)s2)c1,0.14%
6,CCN1CCCC1CNC(=O)c1ccc2c(c1)NC(=O)/C(=C\c1ccccc1F)S2 (stereo unspecified),0.44%
7,Cc1nc(Nc2ccc(S(=O)(=O)N3CCCC3)cc2)c2nnn(Cc3ccccc3)c2n1,-0.11%
8,COc1ccc(CN2C(=O)N3Cc4cc(OC)ccc4C3CS2(=O)=O)cc1 (stereo unspecified),0.22%
9,O=c1[nH]c(CN2CCOCC2)nc2scc(-c3ccccc3)c12,-0.59%
10,CCc1ccccc1NC(=O)CSc1nnc(-c2cccs2)o1,0.68%
11,CCOC(=O)NN1C(=O)c2ccccc2NC1c1ccccc1O (stereo unspecified),8.02%
12,O=C(NN1CCOCC1)c1cccc(F)c1,0.32%
13,CCCCOCCCNC(=O)C[C@H]1C[C@@]2(C(=O)OC)C(=C[C@H](C(C)(C)C)O[C@@H]2C)N(CCc2ccc(OC)c(OC)c2)C1=O,-0.83%
14,CC(C)(C)c1ccc(CSc2nnc(-c3cccs3)o2)cc1,-0.23%
15,Cc1ccc(Cn2cc(CN3[C@@H](CC(C)C)COc4ccc(Cl)cc4S3(=O)=O)nn2)cc1,0.91%
16,O=S(=O)(c1ccccc1)N1CCC(c2nc3ccccc3o2)CC1,-0.13%
17,CCC(Oc1ccccc1)C(=O)OCC(=O)Nc1c(C)nn(-c2ccccc2)c1C (stereo unspecified),-0.3%
18,Cc1ccc(-c2nc(C3CCCN(S(=O)(=O)c4ccc(Br)s4)C3)no2)cc1 (stereo unspecified),0.38%
19,CN1C(C(=O)NCc2ccco2)CC2Cn3c(nc4ccccc43)C21 (stereo unspecified),0.06%

row,Compound,activation
1,Cc1cc2nc3c(=O)[nH]c(=O)nc-3n(C[C@H](O)[C@H](O)[C@H](O)CO)c2cc1C,-49.4%
2,CC(=O)Nc1cncc(-c2ccccc2CO)n1,-0.16%
3,CC1CCN(C(=O)Cn2cc(C(=O)c3ccco3)c3ccccc32)CC1,0.78%
4,Cc1[nH]c(=O)c(C(=O)/C=C/c2ccccc2)c2c1CCCC2,-0.01%
5,CCOCCCNC(=O)c1cc2c(=O)n3ccccc3nc2s1,40.6% (active)
6,CN(CC(=O)Nc1ccc(Cl)cc1)CC(=O)Nc1cccc2ccccc12,0.06%
7,CCc1c(C)nc2c(OC)cccc2c1Cl,0.96%
8,FC(F)(F)Oc1ccc(-c2cn3cccnc3n2)cc1,34.6% (active)
9,COc1cccc(/C=C2\CC3(OC(C)=O)CCCN2C3)c1 (stereo unspecified),0.57%
10,C/C(=C\c1ccccc1)C1NC(=O)c2c(sc3c2CCCC3)N1 (stereo unspecified),12.6% (active)
11,COc1ccc(-c2cc3ccc(OCc4nn[nH]n4)cc3oc2=O)cc1,75.6% (active)
12,CN1C(=O)c2cc(NS(C)(=O)=O)ccc2OC[C@@H]2O[C@@H](CC(=O)NCc3ccc(-c4ccccc4)cc3)CC[C@H]21,-0.3%
13,COc1ccc2oc(=O)c(C(=O)N3CCCC3)cc2c1,21.5% (active)
14,O=C1NC(c2cccc(Cl)c2)Nc2ccccc21 (stereo unspecified),13.9% (active)
15,CN1[C@H](Cc2ccccc2)COc2cccc(N3CCSCC3)c2S1(=O)=O,0.48%
16,Cc1ccc(S(=O)(=O)N2CCN(C(=O)c3ccccc3-c3nc4ccccc4s3)CC2)c(C)c1,-0.15%
17,CN(C)Cc1c(O)ccc2c(=O)c(-c3ccccc3Cl)coc12,40.3% (active)
18,N#Cc1cnn2cc(CCN3CCOCC3)c(-c3ccc(F)cc3)nc12,11.7%
19,COC(=O)c1ccccc1-n1cc(COC(=O)NCCc2ccccc2)nn1,-0.71%

row,Compound,activation
1,O=C(NCc1ccco1)C1CCCN(S(=O)(=O)c2ccc(Cl)s2)C1 (stereo unspecified),-0.13%
2,CCOC(=O)c1c(NC(=O)NC(C)(C)C)sc2c1CCN(C)C2,0.12%
3,CC(=O)N1CCN(S(=O)(=O)c2cccc(C(=O)NC3CCC(C)CC3)c2)CC1 (stereo unspecified),-0.34%
4,CCOC(=O)[C@@]12CN(C(=O)OC(C)(C)C)CC=C1N(Cc1ccc(OC)cc1)C(=O)[C@H]2CC(=O)NCc1ccc(OC)c(OC)c1,0.61%
5,Cc1ccccc1N1CCN(C2CCCN(C(=O)c3cn4c(C)cccc4n3)C2)CC1 (stereo unspecified),0.45%
6,O=C1Nc2ccccc2OC1CC(=O)N1CCCCCCC1 (stereo unspecified),0.05%
7,COc1ccc(CCC(=O)Nc2ccc(Cl)c(S(=O)(=O)N3CCOCC3)c2)cc1OC,0.18%
8,Cc1ccc(Cn2c(C)c3cnn(CC(=O)NCCN4CCOCC4)c(=O)c3c2C)cc1,0%
9,CN(CCNC(=O)c1cc2c(-c3ccccc3F)nn(C)c2s1)C1CCCCC1,-1.03%
10,Cc1cccn2c(=O)c3cc(C(=O)NCCN4CCOCC4)c(=N)n(Cc4cccnc4)c3nc12,32.9% (active)
11,CN(C)CCCn1c(N)c(C#N)c2nc(C#N)c(C#N)nc21,78.7% (active)
12,Cc1ccc2cc(C#N)c(NCCNC(=S)NCCCN3CCOCC3)nc2c1,1.07%
13,COc1ccc(/C=C2\CC3(OC(C)=O)CCCN2C3)cc1 (stereo unspecified),0.04%
14,CCCCCCCCNS(=O)(=O)/C=C/c1cc(C)ccc1CNC(=O)OC(C)(C)C,0.37%
15,C=CCN1C(=O)[C@H](CC(=O)N2CCN(C(=O)OCC)CC2)[C@@]2(C(=O)OCC)CCCC=C12,-0.4%
16,COc1ccc(OC)c(Cc2cnc3nc(N)nc(N)c3c2C)c1,-0.29%
17,CCCCCC(=O)Nc1ccc(-c2cn3cccnc3n2)cc1,52.5% (active)
18,C#Cc1cc(N2CCN(C(=O)c3ccoc3)CC2)n2nc(-c3cccc(Cl)c3)cc2n1,-41%
